Sampled rows, rich in hits. Any-hit rate of the full collection: about 7%.
PI5P4K alpha inh = qHTS for Inhibitors of phosphatidylinositol 5-phosphate 4-kinase (PI5P4K); 330,000 tested, 1.2% active; PI5P4Kalpha enzyme, ADP-Glo luminescence, 60 min; hits give low values; max response, %; active = max response of -50% or lower; inconclusive = between -30% and -50%; inactive = -30% or higher; also: value at the top dose of about 77 µM
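Compounds were pin-transferred onto PI5P4Kalpha and substrate in HEPES pH 7.4 buffer with EGTA, CHAPS and 5% DMSO. ATP (5 microM final) started the reaction, which ran 60 minutes at room temperature before ADP-Glo detection.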
KAT2A inh = qHTS Assay for Inhibitors of GCN5L2; GCN5L2 HAT assay, ThioGlo1 CoA-SH fluorescence; 390,000 tested, 0.21% active; AID 504327, 2011; Potency, µM (top dose mostly 58.9 µM), most hits filed as inhibitors; Histone acetyltransferase KAT2A (Homo sapiens), Q92830
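Free CoA generated was detected with ThioGlo1 (50uM) fluorescence at Ex340nm/Em540nm, read immediately and after 20 min at room temperature. Enzyme, 20 nM in HEPES pH 7.5 buffer, saw compounds 15 min before adding 75uM H3(1-25) peptide and 70uM acetyl-CoA.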
HP1b chromo inh = HTS for Inhibitors of HP1-beta Chromodomain Interactions with Methylated Histone Tails | Chromobox protein homolog 1 (Homo sapiens), P83916 | AlphaScreen HP1-beta / biotin-H3K9me3 peptide binding | Potency, µM (series often up to 114 µM), usual class: inhibitors | 390,000 tested, 0.56% active; also: nearly all actives have a fitted effect of over 70% in size
Target sequence (P83916 whole entry, looked up): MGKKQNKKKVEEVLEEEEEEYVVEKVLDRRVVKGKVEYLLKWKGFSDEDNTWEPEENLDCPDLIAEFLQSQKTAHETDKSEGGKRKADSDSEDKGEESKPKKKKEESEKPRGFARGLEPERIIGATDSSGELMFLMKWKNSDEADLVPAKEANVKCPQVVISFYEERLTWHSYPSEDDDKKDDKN
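HP1-beta protein (50 nM final) preincubated 30 min at room temperature with biotinylated H3(1-18)K9me3 peptide (50 nM) in PBS pH 7.4, 0.01% Tween-20, then compound added for 30 min. AlphaScreen streptavidin donor/nickel chelate acceptor beads (10 ug/mL final), 30 min dark, luminescence read.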
JMJD2A Tudor = qHTS Assay for Inhibitors of JMJD2A-Tudor Domain | Lysine-specific demethylase 4A (Homo sapiens), O75164 | AlphaScreen JMJD2A-Tudor / H3K4me3 peptide binding | Potency, µM (titrated, usually from 114 µM), usual class: inhibitors | 390,000 tested, 4.4% active; also: nearly all actives have a fitted effect of over 50% in size
BAZ2B inh = qHTS Assay for Inhibitors of BAZ2B; Bromodomain adjacent to zinc finger domain protein 2B (Homo sapiens), Q9UIF8; AlphaScreen BAZ2B-H3K14Ac peptide displacement; Potency, µM (titrated, usually from 114 µM), actives largely listed as inhibitors; 360,000 tested, 4.4% active; AID 504333, 2011; also: nearly all actives have a fitted effect of over 60% in size
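In this displacement format the biotinylated H3(5-23) peptide acetylated at Lys14 serves as ligand at 50 nM, with BAZ2B at 50 nM in PBS pH 7.4 containing 0.01% Tween-20. Donor and acceptor beads are 10 ug/mL final.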
PLK1 PBD block = qHTS for Inhibitors of PLK1-PDB (polo-like kinase 1 - polo-box domain): Primary Screen. Serine/threonine-protein kinase PLK1 (Homo sapiens), P53350. Potency, µM, most hits filed as inhibitors. 360,000 tested, 2.8% active. Plk1 PBD binding of FITC phosphopeptide, fluorescence polarization; also: series mostly up to about 57 µM; nearly all actives have a fitted effect of over 65% in size
Target sequence (P53350 whole entry, looked up, the tested form may be a part): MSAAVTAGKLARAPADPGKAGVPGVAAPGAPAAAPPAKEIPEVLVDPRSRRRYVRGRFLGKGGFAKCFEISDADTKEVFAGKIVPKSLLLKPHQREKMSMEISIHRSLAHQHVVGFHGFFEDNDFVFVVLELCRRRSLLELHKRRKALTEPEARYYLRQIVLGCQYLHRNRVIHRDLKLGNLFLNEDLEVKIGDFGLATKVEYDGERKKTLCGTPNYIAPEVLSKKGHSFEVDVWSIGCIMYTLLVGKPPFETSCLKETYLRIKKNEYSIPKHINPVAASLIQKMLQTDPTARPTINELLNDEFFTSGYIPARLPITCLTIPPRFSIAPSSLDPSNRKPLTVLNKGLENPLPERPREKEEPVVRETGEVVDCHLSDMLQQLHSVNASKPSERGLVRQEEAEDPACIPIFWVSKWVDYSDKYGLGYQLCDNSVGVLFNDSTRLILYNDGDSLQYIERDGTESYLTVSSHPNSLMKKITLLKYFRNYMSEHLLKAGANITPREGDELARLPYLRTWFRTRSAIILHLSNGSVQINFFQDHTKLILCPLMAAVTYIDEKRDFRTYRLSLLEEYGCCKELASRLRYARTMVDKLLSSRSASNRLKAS
Each line names hits and unclear results; the compound was inactive in the other large screens. Unless noted, calls follow the shape of the dose curve; as a rule, active = well fitted curve in the direction sought with a large enough effect; inconclusive = small, poorly fitted or top-dose-only effect, or another doubt; inactive = no such curve, though single readings can be large; an effect the other way counts as inactive or inconclusive.

O=[N+]([O-])c1cccc(C(=Nc2ccccc2)NO)c1	none
C[n+]1cccc2cccc([O-])c21	KAT2A inh inconclusive, JMJD2A Tudor inconclusive, BAZ2B inh 56.2µM
Cc1cc(C)cc(N2CCn3c2nc2c3c(=O)n(C/C=C/c3ccccc3)c(=O)n2C)c1	none (no result: PI5P4K alpha inh, PLK1 PBD block)
Cc1nc2ccccc2c(=O)n1NC(=O)c1ccco1	none
CCN(CC)S(=O)(=O)c1ccc(NC(=O)Cc2cccs2)cc1	PI5P4K alpha inh inconclusive, HP1b chromo inh inconclusive, BAZ2B inh 71µM, PLK1 PBD block 27µM
COc1ccc(NC(=O)CN(C)CC(=O)N2CCCCCC2)cc1	JMJD2A Tudor 14µM
CC(SC(=S)N1CCOCC1)C(=O)O (stereo unspecified)	BAZ2B inh 25µM
CN(C)c1ccc(C2/C(=C(/O)c3ccccc3)C(=O)C(=O)N2CCCC(=O)O)cc1 (stereo unspecified)	JMJD2A Tudor inconclusive
O=S(=O)(c1ccc(-c2n[nH]c(=S)o2)cc1)N1CCCCC1	PI5P4K alpha inh -77, HP1b chromo inh inconclusive, BAZ2B inh inconclusive, PLK1 PBD block inconclusive
Cc1cc(C)c(C#N)c(SCC(=O)C2CC2)n1	none
CC(NC(=O)Cc1ccc(S(=O)(=O)N2CCOCC2)s1)c1ccc(Cl)cc1Cl (stereo unspecified)	none (no result: KAT2A inh, BAZ2B inh)
Nc1nc(CSCCO)nc(Nc2ccccc2)n1	PLK1 PBD block 27µM
Cc1cc(C)cc(C(=O)N/N=C/c2ccoc2)c1	PI5P4K alpha inh inconclusive
Cc1cc(C)c(S(=O)(=O)N2CCN(C(=O)CC(C)n3nc(C)nc3C)CC2)c(C)c1 (stereo unspecified)	none (no result: KAT2A inh, HP1b chromo inh, JMJD2A Tudor, BAZ2B inh)
O=[N+]([O-])c1ccc(/C=N/N2CCN(c3ccncc3S(=O)(=O)N3CCCCC3)CC2)cc1	none
Cc1ccc(-c2c(C(=O)N3CCN(c4cccc(C)c4)C(C)C3)oc(=O)c3ccccc23)cc1 (stereo unspecified)	JMJD2A Tudor inconclusive (no result: PI5P4K alpha inh, BAZ2B inh, PLK1 PBD block)
CCOC(=O)C1CCN(C(=O)c2ccc(OCC(=O)Nc3ccc(OCC)cc3)c(OC)c2)CC1	none
CCCCc1cc(=O)oc2c(CN(C)C)c(O)c(Cl)cc12	KAT2A inh inconclusive, JMJD2A Tudor 15.8µM (no result: PI5P4K alpha inh)
C#CCOCCOCCOCCNc1nc(N2CCN(C(=O)C(Cc3ccc(O)cc3)n3cc(C(N)CC(C)C)nn3)CC2)nc(N2CCN(C(=O)C(Cc3cc4ccccc4[nH]3)n3cc(C(N)C(C)CC)nn3)CC2)n1 (stereo unspecified)	BAZ2B inh 50.1µM (no result: PI5P4K alpha inh, HP1b chromo inh, JMJD2A Tudor, PLK1 PBD block)
N/C(=N\OC(=O)Cc1cccs1)c1ccccc1	PI5P4K alpha inh -61
O=C(CCN1C(=O)/C(=C/c2ccccc2Cl)SC1=S)N1CCCC1	HP1b chromo inh inconclusive, JMJD2A Tudor inconclusive, BAZ2B inh 25.1µM
CCOc1ccc(NC(=O)c2c(NCc3cc(OC)c(OC)cc3OC)sc3c2CCCC3)cc1	HP1b chromo inh inconclusive, JMJD2A Tudor 25.1µM, BAZ2B inh 25.1µM (no result: PI5P4K alpha inh, PLK1 PBD block)
CCOc1ccccc1/C=C\c1nc(O)c([N+](=O)[O-])c(=O)[nH]1	PI5P4K alpha inh inconclusive
O=C1c2cccc3c([N+](=O)[O-])ccc(c23)C(=O)N1Cc1cccnc1	HP1b chromo inh inconclusive, BAZ2B inh 40µM, PLK1 PBD block inconclusive
COc1ccccc1C(=O)NCc1ccc2c(c1)OCO2	none (no result: PI5P4K alpha inh)
O=C(COC(=O)CNS(=O)(=O)c1cccc(F)c1)NCCc1ccccc1	none
N#CCCN(Cc1cccnc1)C(=S)NC(=O)c1ccco1	JMJD2A Tudor 22.4µM, BAZ2B inh inconclusive
S=C(c1ccc(-c2ccc(Br)cc2)o1)N1CCOCC1	HP1b chromo inh 25µM, JMJD2A Tudor 35µM, BAZ2B inh 28µM, PLK1 PBD block inconclusive
CCc1ccc(CN2CCC(CO)(CC3CCCCO3)CC2)o1 (stereo unspecified)	KAT2A inh 17.8µM
COC1=CC(=O)C=C(OC)C1=O	PI5P4K alpha inh -51, HP1b chromo inh inconclusive, PLK1 PBD block 6µM (no result: BAZ2B inh)
Cc1ccc(NC(=O)CCc2ccc(S(=O)(=O)NC3CCCCC3)cc2)cc1	none
NCCN1C(=O)c2ccccc2C1(O)c1ccc(Cl)cc1 (stereo unspecified)	none (no result: KAT2A inh, HP1b chromo inh, JMJD2A Tudor, BAZ2B inh)
Cc1ccc(C)n1-c1ccc(C(=O)O)cc1	KAT2A inh inconclusive, BAZ2B inh 12.6µM (no result: PI5P4K alpha inh, HP1b chromo inh, JMJD2A Tudor, PLK1 PBD block)
Cc1ccc(Nc2nc(N)nc(CN3CCCCCC3)n2)cc1	JMJD2A Tudor 50µM, BAZ2B inh 11µM, PLK1 PBD block inconclusive
COc1ccc(NC(=O)/C(=C\c2cccs2)NC(=O)c2ccco2)cc1	PLK1 PBD block 21.2µM
O=C(Nc1ccc(-c2ccco2)cc1)C1CCCN(Cc2ccc(CO)o2)C1 (stereo unspecified)	JMJD2A Tudor inconclusive, BAZ2B inh inconclusive
CCSc1nnc(NC(=O)CSc2nccn2-c2cccc(C)c2C)s1	HP1b chromo inh inconclusive, JMJD2A Tudor 25µM, BAZ2B inh inconclusive, PLK1 PBD block 3.8µM
COc1cccc2[nH]c(C(=O)NC(C)c3ccccc3)cc12 (stereo unspecified)	none
S=c1[nH]nc(C2CCCCC2)o1	JMJD2A Tudor 20µM
NS(=O)(=O)c1ccc(CCNC(=O)CNCCc2ccc(C(F)(F)F)cc2)cc1	JMJD2A Tudor 18µM, BAZ2B inh 50µM
O=C1/C(=C/c2ccccn2)SC(=S)N1CCc1ccccc1	none
Cc1cc(C)c(NC(=O)CNC(=O)CSc2nnc(N)s2)c(C)c1	none
O=c1cc(N2CCN(Cc3ccccc3)CC2)[nH]c(=O)n1Cc1ccc(F)cc1	none (no result: PI5P4K alpha inh)
COC(=O)C1=C(C)NC(=O)/C1=C\c1ccc2c(c1)OCO2	none
CCOC(=O)c1c(C)n(-c2ccc(C)cc2)c2ccc(OCC(O)CNCC3CCCO3)cc12 (stereo unspecified)	HP1b chromo inh inconclusive, JMJD2A Tudor 12.6µM, BAZ2B inh 28.2µM
Cc1nonc1C(=O)N1CCCC(N2CCN(c3ccc(F)cc3)CC2)C1 (stereo unspecified)	none
COc1cc(N2CCCC2)c(OC)cc1/C=C(/C#N)c1cccc(F)c1	HP1b chromo inh inconclusive, JMJD2A Tudor 20µM, BAZ2B inh 22µM
O=[N+]([O-])c1ccc(CN2CCC(Cc3ccccc3)CC2)cc1	HP1b chromo inh inconclusive, JMJD2A Tudor 28µM, BAZ2B inh 50µM
O=C(N/N=C\c1ccc([N+](=O)[O-])o1)c1cncc(Br)c1	PI5P4K alpha inh inconclusive
NC(=S)NN=C1c2cc(OCCN3CCOCC3)ccc2-c2ccc(OCCN3CCOCC3)cc21	HP1b chromo inh inconclusive, JMJD2A Tudor inconclusive, BAZ2B inh 40µM
CCCCc1ccc(S(=O)(=O)NC(=O)C2(C)CCN2C(=O)C/C=C/c2ccccc2)cc1 (stereo unspecified)	none (no result: KAT2A inh, HP1b chromo inh, JMJD2A Tudor, BAZ2B inh)
CCc1nc2ccc(C(=O)NCCc3ccc(OC)c(OC)c3)cc2nc1CC	PLK1 PBD block inconclusive
COc1cc(C(=O)N2CCN(Cc3ccc4c(c3)OCO4)CC2)c([N+](=O)[O-])cc1OC	none
CN(CC(=O)Nc1ccc(Cl)c(Cl)c1)CC(=O)N1CCCCCC1	none (no result: KAT2A inh, HP1b chromo inh, JMJD2A Tudor, BAZ2B inh)

Source: PubChem
